# Laboratory results from the antibiotic and cytotoxicity screens of Wong et al. (2023).
# The whole screen tested about 39,000 compounds, of which about 1,500 (3.8%) were called active. Shown is part of a subset that was picked to be rich in actives.
# System: HSkMC (human skeletal muscle cells)
# Assay: cytotoxicity call (relative viability < 0.9)
# Conditions: 10 µM
row,SMILES,cytotoxicity call
1,CCO[C@@H]1OC(C(=O)N2CCOCC2)=C[C@H](c2coc3ccccc3c2=O)[C@H]1CCCOC(=O)NCCCCCC(=O)NO,inactive
2,C[C@@H]1CN([C@@H](C)CO)C(=O)c2cc(NC(=O)Nc3ccc(C(F)(F)F)cc3)ccc2O[C@H]1CN(C)Cc1ccc(-c2ccccc2)cc1,active
3,CCOC(=O)c1ccc(O)cc1,inactive
4,COc1ccc(S(=O)(=O)Nc2ccc3c(c2)C(=O)N([C@H](C)CO)C[C@@H](C)[C@H](CN(C)S(=O)(=O)c2ccc(F)cc2)O3)cc1,inactive
5,C[C@H](CO)N1C[C@H](C)[C@@H](CN(C)C(=O)Nc2ccc(C(F)(F)F)cc2)Oc2c(NC(=O)NC3CCCCC3)cccc2C1=O,inactive
6,Cc1noc(C)c1NC(=O)Nc1ccc2c(c1)C(=O)N([C@@H](C)CO)C[C@@H](C)[C@@H](CN(C)C(=O)C1CCCCC1)OCCCC[C@H](C)O2,inactive
7,Cc1ccc(-c2cnc3c(c2)C(=O)N([C@@H](C)CO)C[C@H](C)[C@@H](CN(C)C(=O)Cc2ccncc2)O3)cc1,inactive
8,CC(C)CC#Cc1ccc2c(c1)O[C@@H](CN(C)C(=O)Cc1ccccn1)[C@@H](C)CN([C@H](C)CO)S2(=O)=O,inactive
9,C[C@@H]1CCCCO[C@H](CN(C)Cc2ccc(C(F)(F)F)cc2)[C@H](C)CN([C@@H](C)CO)C(=O)c2cc(NC(=O)Nc3ccc4c(c3)OCO4)ccc2O1,inactive
10,Cc1ccc(S(=O)(=O)Nc2ccc3c(c2)CC(=O)N([C@@H](C)CO)C[C@H](C)[C@H](CN(C)Cc2ccc(C(F)(F)F)cc2)O3)cc1,active
11,C[C@@H]1CN([C@H](C)CO)C(=O)c2cc(NC(=O)Cc3cn(C)c4ccccc34)ccc2O[C@@H]1CN(C)C(=O)Nc1cccc2ccccc12,active
12,C[C@H]1CN([C@@H](C)CO)C(=O)CCCn2cc(nn2)CO[C@@H]1CN(C)Cc1cccc2c1OCCCO2,inactive
13,C[C@@H]1CCCCO[C@H](CN(C)Cc2ccc3c(c2)OCO3)[C@@H](C)CN([C@@H](C)CO)C(=O)c2cc(NC(=O)Nc3cccc4ccccc34)ccc2O1,inactive
14,O=C(C[C@@H]1CC[C@H](NS(=O)(=O)c2ccc(F)cc2)[C@H](CO)O1)NCc1ccc(Cl)c(Cl)c1,inactive
15,COc1ccccc1C#Cc1ccc2c(c1)O[C@@H](CN(C)Cc1cccnc1)[C@H](C)CN([C@@H](C)CO)S2(=O)=O,active
16,O=C(N[C@@H]1CC[C@@H](CC(=O)N2CCOCC2)O[C@H]1CO)c1ccccn1,inactive
17,C[C@@H]1CCCCO[C@@H](CN(C)Cc2ccc3c(c2)OCO3)[C@@H](C)CN([C@H](C)CO)C(=O)c2cc(NS(=O)(=O)c3ccc(Cl)cc3)ccc2O1,inactive
18,O=C(C[C@H]1C[C@@H]2c3cc(NS(=O)(=O)c4ccc(F)cc4)ccc3O[C@@H]2[C@@H](CO)O1)NCc1cccc(F)c1,inactive
19,C[C@@H]1CN([C@H](C)CO)C(=O)c2cccc(NS(=O)(=O)c3ccccc3)c2O[C@@H]1CN(C)Cc1ccc(Cl)c(Cl)c1,inactive
20,CC1=C(C(=O)OCCN(Cc2ccccc2)c2ccccc2)[C@H](c2cccc([N+](=O)[O-])c2)C(P2(=O)OCC(C)(C)CO2)=C(C)N1,inactive
21,Cl.Clc1ccc2c(c1)CCc1cccnc1C2=C1CCNCC1,inactive
22,C[C@@H]1CN([C@H](C)CO)C(=O)Cc2cc(NC(=O)Nc3ccc(F)cc3)ccc2O[C@H]1CN(C)CC1CCCCC1,inactive
23,CN1C(=O)c2cc(NC(=O)C3CCOCC3)ccc2OC[C@@H]2O[C@@H](CC(=O)NCc3ccccc3F)CC[C@@H]21,inactive

row,SMILES,cytotoxicity call
1,COc1cccc(S(=O)(=O)Nc2ccc3c(c2)[C@@H]2C[C@H](CC(=O)N4CCCCC4)O[C@H](CO)[C@@H]2O3)c1,inactive
2,C[C@@H]1CN([C@H](C)CO)C(=O)c2cc(NC(=O)Cc3cn(C)c4ccccc34)ccc2O[C@H]1CN(C)C(=O)Nc1cccc2ccccc12,active
3,COc1ccc(NC(=O)N(C)C[C@@H]2OCCCC[C@H](C)Oc3ccc(NS(=O)(=O)c4ccc(F)cc4)cc3C(=O)N([C@H](C)CO)C[C@H]2C)cc1,inactive
4,CC(C)CC#Cc1cnc2c(c1)C(=O)N([C@H](C)CO)C[C@@H](C)[C@H](CN(C)C(=O)CCN1CCCCC1)O2,inactive
5,Cc1ccc(S(=O)(=O)Nc2ccc3c(c2)CC(=O)N([C@H](C)CO)C[C@@H](C)[C@H](CN(C)Cc2ccc(Oc4ccccc4)cc2)O3)cc1,active
6,CCN(CC)CCOc1ccc(C(=C(Cl)c2ccccc2)c2ccccc2)cc1.O=C(O)CC(O)(CC(=O)O)C(=O)O,inactive
7,Cc1noc(C)c1S(=O)(=O)N(C)C[C@H]1Oc2ccc(N(C)C)cc2CC(=O)N([C@@H](C)CO)C[C@H]1C,inactive
8,C[C@H]1CN([C@@H](C)CO)C(=O)c2cc(NC(=O)Nc3ccc(F)cc3)ccc2O[C@@H]1CN(C)C(=O)Nc1cccc2ccccc12,inactive
9,C[C@@H]1CN([C@H](C)CO)C(=O)Cc2cc(NS(=O)(=O)c3ccc(Cl)cc3)ccc2O[C@@H]1CN(C)Cc1ccc(Oc2ccccc2)cc1,active
10,C[C@@H]1CN([C@H](C)CO)C(=O)c2cc(NS(=O)(=O)c3ccc(F)cc3)ccc2O[C@@H]1CN(C)Cc1ccc(-c2ccccc2)cc1,active
11,CO[C@H]1CN(C)C(=O)c2cc(NC(=O)Nc3cccc(Cl)c3)ccc2OC[C@H](C)N(C(=O)Nc2c(C)noc2C)C[C@H]1C,inactive
12,COc1ccc(NC(=O)Nc2ccc3c(c2)C(=O)N([C@@H](C)CO)C[C@@H](C)[C@@H](CN(C)C(=O)Nc2cccc4ccccc24)O3)cc1,active
13,CO[C@H]1CN(C)C(=O)c2cc(NS(=O)(=O)c3cn(C)cn3)ccc2OC[C@H](C)N(Cc2cccc(F)c2)C[C@@H]1C,inactive
14,C[C@H]1CN([C@@H](C)CO)C(=O)c2cc(NC(=O)Nc3ccc(C(F)(F)F)cc3)ccc2O[C@H]1CN(C)Cc1ccccc1,active
15,C[C@@H]1CN([C@H](C)CO)C(=O)c2cc(NC(=O)NC3CCCCC3)ccc2O[C@@H](C)CCCCO[C@H]1CN(C)C(=O)NC1CCCCC1,inactive
16,Nc1ccc2c(c1)nc(CO)n2CCO,inactive
17,Cc1ccc(S(=O)(=O)Nc2ccc3c(c2)C(=O)N([C@H](C)CO)C[C@@H](C)[C@@H](CN(C)S(C)(=O)=O)O3)cc1,inactive
18,C[C@H]1CN([C@@H](C)CO)C(=O)c2cccc(NS(=O)(=O)c3ccc(Cl)cc3)c2O[C@@H]1CN(C)C(=O)Nc1ccc(C(F)(F)F)cc1,inactive
19,COc1ccc(S(=O)(=O)Nc2ccc3c(c2)C(=O)N([C@H](C)CO)C[C@H](C)[C@H](CN(C)C(=O)Nc2ccccc2)OCCCC[C@H](C)O3)cc1,inactive
20,CN1C(=O)CO[C@H]2CN(C(=O)NCc3cccnc3)C[C@@H]21,inactive
21,NNCCc1ccccc1,inactive
22,C[C@H]1CN([C@@H](C)CO)C(=O)Cc2cc(NC(=O)Nc3ccc(F)cc3)ccc2O[C@@H]1CN(C)CC1CCCCC1,inactive
23,C[C@@H]1CN([C@@H](C)CO)C(=O)c2cccc(NC(=O)Nc3ccc(F)cc3)c2O[C@@H]1CN(C)Cc1ccc(Cl)c(Cl)c1,active

row,SMILES,cytotoxicity call
1,C[C@H](CO)N1C[C@H](C)[C@@H](CN(C)S(=O)(=O)c2ccc(F)cc2)Oc2c(NC(=O)Nc3ccc(C(F)(F)F)cc3)cccc2C1=O,inactive
2,C[C@@H]1CN([C@H](C)CO)C(=O)c2cc(NC(=O)Cc3ccccc3)ccc2O[C@H]1CN(C)Cc1ccc(Oc2ccccc2)cc1,inactive
3,C[C@@H]1CN([C@@H](C)CO)C(=O)c2cc(NS(=O)(=O)c3cn(C)cn3)ccc2O[C@@H](C)CCCCO[C@@H]1CN(C)S(=O)(=O)c1ccccc1,inactive
4,Fc1ccc(Nc2ncnc3sc(-c4ccccc4)cc23)cc1,active
5,C[C@]12CC[C@@H]3[C@]4(C=C[C@@]5(C=C4C(=O)c4cc6ccccc6s4)C[C@@H](O)CC[C@]35C)[C@@H]1CC[C@@]2(O)CN1CCC(n2c(=O)[nH]c3ccccc32)CC1,inactive
6,Cn1c2c(c(=S)[nH]c1=O)CCC2,inactive
7,C[C@H](CO)N1C[C@H](C)[C@@H](CN(C)CC2CCCCC2)Oc2ccc(NC(=O)Nc3ccc(F)cc3)cc2CC1=O,inactive
8,CC(=O)OC1CC(O)C(C)(C)C2CC(OC(C)=O)C3(C)C(CCC4(C)C(c5ccoc5)OC(=O)C5OC543)C12C (configuration not stated),inactive
9,O=C(C[C@H]1CC[C@H]2[C@@H](COC[C@@H](O)CN2C(=O)Nc2cccc(F)c2)O1)NCc1ccccc1Cl,inactive
10,COc1ccc(CN(C)C[C@H]2Oc3c(NC(=O)Nc4ccc(C(F)(F)F)cc4)cccc3C(=O)N([C@H](C)CO)C[C@@H]2C)cc1,active
11,COc1ccccc1C#Cc1ccc2c(c1)O[C@@H](CN(C)C(C)=O)[C@@H](C)CN([C@H](C)CO)S2(=O)=O,inactive
12,C[C@@H]1CCCCO[C@H](CN(C)Cc2ccc(C(F)(F)F)cc2)[C@H](C)CN([C@H](C)CO)C(=O)c2cc(NC(=O)c3ccccc3)ccc2O1,inactive
13,C=CC[C@@H](CC(=O)N(CCO)Cc1ccccc1)C(=O)N[C@H](COC(=O)[C@@H](CC=C)Cc1ccc(F)cc1)c1ccccc1,inactive
14,C[C@H]1CN([C@@H](C)CO)C(=O)Cc2cc(NC(=O)Cc3cn(C)c4ccccc34)ccc2O[C@H]1CN(C)Cc1ccc(Cl)c(Cl)c1,active
15,C[C@@H]1CCCCO[C@H](CN(C)Cc2ccc(Cl)c(Cl)c2)[C@@H](C)CN([C@H](C)CO)C(=O)c2cc(NS(=O)(=O)c3ccc(F)cc3)ccc2O1,inactive
16,C[C@H]1CN([C@@H](C)CO)C(=O)c2cccc(NS(=O)(=O)c3cn(C)cn3)c2O[C@@H]1CN(C)CC1CCCCC1,inactive
17,C[C@@H]1CCCCO[C@@H](CN(C)C(=O)Nc2ccccc2)[C@@H](C)CN([C@H](C)CO)C(=O)c2cc(NC(=O)c3ccccc3)ccc2O1,inactive
18,Nc1ncccc1-c1nc2ccc(-c3ccccc3)nc2n1-c1ccc(C2(N)CCC2)cc1,active
19,NC(=O)NCC#Cc1ccc2c(c1)[C@]1(C(=O)N2)[C@H](c2ccccc2OCCO)N2[C@H](c3ccccc3)[C@H](c3ccccc3)OC(=O)[C@H]2[C@@H]1C(=O)N1CCCCCCC1,inactive
20,COc1ccc(S(=O)(=O)N[C@H]2CC[C@@H](CC(=O)N3CCN(c4ccccc4)CC3)O[C@@H]2CO)cc1,inactive
21,C=C(O)C(=O)O,inactive
22,COc1ccc(CN(C)C[C@H]2Oc3ccc(NC(=O)CCN4CCOCC4)cc3CC(=O)N([C@@H](C)CO)C[C@@H]2C)cc1,inactive
23,C[C@@H]1CN([C@H](C)CO)C(=O)c2cc(NC(=O)Cc3cn(C)c4ccccc34)ccc2O[C@H]1CN(C)Cc1ccc(-c2ccccc2)cc1,inactive
